Most compounds without a hit are left out; they make up all but 3.2% or so of the library.
Bim-Mcl-1: disrupts Bim peptide binding to human Mcl-1; Q07820; Bead-based flow cytometry, Bim peptide-Mcl-1 binding; inhibition, % at 10 µM; hit rate 0.1% among 190,000; AID 1009; in the data active = inhibition above about 40%;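 note: 0% = no compound tracer wells and 100% = peptide blocker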
Target sequence (Q07820 whole entry, looked up): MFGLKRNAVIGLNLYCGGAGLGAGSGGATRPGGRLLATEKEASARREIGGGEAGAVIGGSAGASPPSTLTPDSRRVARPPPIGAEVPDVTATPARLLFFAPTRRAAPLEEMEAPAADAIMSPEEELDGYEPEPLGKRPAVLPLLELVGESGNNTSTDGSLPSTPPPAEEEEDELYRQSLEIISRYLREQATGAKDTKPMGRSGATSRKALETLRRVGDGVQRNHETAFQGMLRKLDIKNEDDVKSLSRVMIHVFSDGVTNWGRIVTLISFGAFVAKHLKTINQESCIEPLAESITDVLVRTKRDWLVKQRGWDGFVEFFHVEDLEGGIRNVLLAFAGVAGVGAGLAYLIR
NCF1 inh: blocks human p47phox regulatory protein of NADPH oxidases. P14598. p47phox/p22phox peptide binding, fluorescence polarization, 2 h. inhibition, % at 24.7 µM. hit rate 0.53% among 220,000;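 active = inhibition above about 30%, limit read from the data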;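 note: 0% = p47phox with labelled peptide and 100% = labelled peptide alone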
Mcl1 Noxa PPI: disrupts binding of human Mcl-1 to Noxa peptide | TR-FRET Mcl-1/Noxa peptide binding, 2 h | inhibition, % at 21.7 µM | hit rate 1.5% among 220,000 | Q07820;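 active = compounds that cut the protein-peptide binding signal by more than 50% relative to plate controls in a single-dose test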;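 note: His-tagged Mcl-1 with rhodamine Noxa BH3 peptide and terbium anti-His antibody; 0% = Mcl-1 plus Noxa peptide wells and 100% = peptide-only wells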
14-3-3 Bad PPI: disrupts binding of bovine 14-3-3 zeta to phospho-Bad peptide; P63103; TR-FRET 14-3-3zeta/Dy647-pBad peptide displacement, 1 h; inhibition, % at 21.7 µM; hit rate 0.71% among 220,000;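 active = inhibition above about 70%, limit read from the data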;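 note: 0% = full 14-3-3 plus peptide FRET controls and 100% = background without 14-3-3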
Target sequence (P63103 whole entry, looked up): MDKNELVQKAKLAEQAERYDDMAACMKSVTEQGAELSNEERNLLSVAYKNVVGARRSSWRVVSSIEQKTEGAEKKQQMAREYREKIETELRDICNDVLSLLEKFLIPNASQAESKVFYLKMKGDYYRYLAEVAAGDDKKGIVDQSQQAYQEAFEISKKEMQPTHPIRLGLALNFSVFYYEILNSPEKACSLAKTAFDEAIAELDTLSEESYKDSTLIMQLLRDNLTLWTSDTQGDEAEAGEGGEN
Mcl1-Bid inh: Mcl-1/Bid interaction inhibition; Q07820; TR-FRET Mcl-1/Bid-Dy647 peptide binding, 1536-well; inhibition, % at 21.7 µM; hit rate 0.97% among 220,000;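 active = compounds that cut the binding signal by more than half at the single screening dose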;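 note: His-tagged Mcl-1 with europium anti-His antibody binding Bid BH3 peptide; 0% = Mcl-1 plus peptide wells and 100% = peptide-only wells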
The depositor's hits bear a star; . = not tested or not shown; ! = not active in a repeat.

SMILES	Bim-Mcl-1	NCF1 inh	Mcl1 Noxa PPI	14-3-3 Bad PPI	Mcl1-Bid inh
COc1ccc(CC2SC(=Nc3ccc(F)cc3)NC2=O)cc1 (centres undefined)	-4.0	6.4	-0.2	-13.6	-7.3
CN1CCN(S(=O)(=O)c2ccc(NC(=S)NC(=O)c3ccccc3)cc2)CC1	-2.0	-6.5	12.7	-2.7	-27.8
O=C(CN(C1CCCCC1)C1CCCCC1)N1CCc2ccccc2C1	1.0	-3.9	17.6	88.3*	21.2
CC(C)c1nnc(NC(=O)CSc2ncn[nH]2)s1	-9.0	-6.0	53.3*	6.8	-3.4
CC1CCN(C(C)C(=O)Nc2ccccc2-c2ccccc2)CC1 (centres undefined)	-5.0	-1.7	23.6	84.7*	43.9
O=C(CSc1nc2ccsc2c(=O)n1Cc1ccc(C(=O)O)cc1)NCC1CCCO1 (centres undefined)	73.0*	0.0	13.5	-0.4	18.1
C=CCNC(=S)N1CCN(CCN=CC2=C(O)CC(c3ccco3)CC2=O)CC1 (centres undefined)	2.0	35.5*	12.1	-15.1	-45.5
N#C/C(=C/c1ccc(F)cc1)c1nnc(NC(=O)c2ccccc2)s1	.	4.9	67.9*	31.4	3.0
CCN1CCN(S(=O)(=O)CC2(C)C3CCC2(C)C(=O)C3Br)CC1 (centres undefined)	0.0	-2.1	-2.6	-1.7	-17.8
Cn1c(=S)[nH]c2scc(-c3cccs3)c2c1=O	0.0	-9.1	64.1*	-7.1	-47.1
O=C(O)CCCn1cc(NC(=O)COc2cc(F)ccc2[N+](=O)[O-])cn1	0.0	-1.6	-21.7	-2.2	-18.1
C=CCOC(=O)C1=C(C)N=c2s/c(=C3\C(=O)N(CC(=O)O)c4ccccc43)c(=O)n2C1c1ccc(OC)cc1 (centres undefined)	.	-6.7	80.6*	18.1	2.8
CC(C)[n+]1ccn(C2=C([O-])c3ccccc3C(=O)/C2=N\S(=O)(=O)c2ccccc2)c1	.	-6.2	-0.8	-1.3	84.2*
O=Cc1[nH]c2ccccc2c1N(C(=O)CCl)c1ccc([N+](=O)[O-])cc1	.	-0.7	92.1*	0.1	-60.4
Nc1nc(-c2ccc3c(c2)NC(=O)CO3)cs1	-1.0	-15.9	14.6	78.3*	28.2
CCn1c(CCNC(=O)c2ccc(Cl)cc2)n[nH]c1=S	-4.0	-7.1	5.4	-0.7	-41.6
CC(C)(C)c1ccc(C(=O)N2CCNCC2)cc1	-4.0	38.0*	11.2	-3.8	16.9
COc1ccc(-c2[nH]ncc2-c2cscn2)c(O)c1	-4.0	-1.9	16.3	-12.9	-26.6
c1coc(-c2nc3c4c5c(sc4ncn3n2)CCCC5)c1	-1.0	2.3	10.8	5.4	96.8*
Cc1ccc(CNCC2CCCO2)s1 (centres undefined)	9.0	1.2	-27.1	90.2*	15.3
Cc1ccc(-c2nnc(SCC(=O)N/N=C/c3ccc(C)s3)n2-c2ccc(C)cc2)cc1	-5.0	-8.0	22.5	7.2	97.3*
CCOC(=O)c1nnn(-c2nonc2N)c1CS(=O)(=O)c1ccccc1	-1.0	3.9	10.9	-4.9	54.6*
CCOC(=O)C1=C(C)NC2=C(C(=O)CC(C)(C)C2)C1c1ccc2c(c1)CCCN2C (centres undefined)	-6.0	0.6	93.9*	-1.0	-2.2
CCOc1ccccc1NC(=O)CSc1nnc2ccc(-c3cccnc3)nn12	40.0*	0.8	-3.2	-1.7	-18.7
O=C(O)c1cc2cc(Cl)cc(Cl)c2oc1=O	-2.0	-5.4	15.4	82.6*	6.5
SMILES	Bim-Mcl-1	NCF1 inh	Mcl1 Noxa PPI	14-3-3 Bad PPI	Mcl1-Bid inh
Cc1cc(NC(=O)CSc2ncn[nH]2)no1	0.0	-4.1	-4.2	-4.6	-16.3
CSc1nc2ccc3nc(NC(=O)c4ccc(Cl)s4)sc3c2s1	1.0	-1.4	52.3*	-0.7	66.1*
CNC(=O)Cn1nc(C)c2ccccc2c1=O	0.0	-0.9	1.7	0.7	-2.8
Cc1ccc(Cl)cc1NC(=S)NCc1cccn1C	-3.0	-14.7	13.6	-21.2	-78.5
CCOC(=O)c1ccc(NC(=O)COc2ccc(S(=O)(=O)NC(C)C)cc2)cc1	-5.0	-8.0	13.2	72.1*	14.5
CC(=O)c1cccc(N(C(=O)CNC(=O)c2ccco2)C(C(=O)NCc2ccco2)c2ccccc2)c1 (centres undefined)	0.0	-1.3	1.5	-8.2	-16.8
CCn1c(Cc2c(C)[nH]c3ccccc23)nnc1SCC(=O)NCc1ccco1	-4.0	-1.9	1.1	-12.2	-28.9
CN1C(=O)N(C)C2(c3ccccc3)N(C)C(=O)NC12c1ccccc1 (centres undefined)	13.0	49.0*	7.7	5.0	13.2
CC(C)CC(=O)Nc1cc([N+](=O)[O-])ccc1Cl	-2.0	-17.5	1.1	3.2	-29.6
CCOc1ccccc1N(CC(=O)NCCSc1ccccc1)S(C)(=O)=O	1.0	-0.1	7.1	-8.4	-9.5
CCOC(=O)c1cc2c(=O)n3ccccc3nc2n(Cc2ccco2)c1=NC(=O)c1ccccc1OCC	2.0	-4.2	18.5	25.4	-15.4
CCN(CC)S(=O)(=O)c1ccc2c(c1)c(=O)c(C(=O)NCc1ccco1)cn2C	0.0	-12.4	-0.5	-4.3	-16.5
CCN(CC(=O)Nc1cccc(C(C)=O)c1)S(=O)(=O)c1ccc(C)cc1	0.0	-0.7	4.4	-1.2	-48.2
COc1ccc(NC(=S)Nc2ccc3snnc3c2)cc1	-3.0	-59.2	15.2	-12.6	-52.7
CCOC(=O)c1cc2c(=O)n3cccc(C)c3nc2n(Cc2ccco2)c1=NC(=O)c1cccnc1	13.0	-17.6	68.8*	-5.8	-13.8
CC(C)(C)SCCNC(=O)CN(c1ccc(F)cc1)S(=O)(=O)c1ccccc1	16.0	2.6	22.4	-19.3	-13.2
Cc1cc(-c2n[nH]c(=S)n2Cc2ccccc2)cs1	-4.0	41.0*	21.6	12.3	-37.3
COc1cc(NS(=O)(=O)c2ccc(NC(=S)NC(=O)c3sc4ccccc4c3Cl)cc2)ncn1	-2.0	8.6	54.7*	-3.5	-7.6
Cc1nnc(SCc2cc(=O)oc3ccc4ccccc4c23)n1Cc1ccccc1	-2.0	-5.4	17.1	2.7	71.4*
Cc1ccc(-n2c(O)c(C=Nc3ccccc3-c3n[nH]c(=S)[nH]c3=O)c3ccccc3c2=O)c(C)c1	-4.0	-39.9	62.8*	-20.5	-66.5
COc1ccc(C(C)=O)cc1COC(=O)c1ccc(OCc2c(C)noc2C)cc1	7.0	6.7	-80.1	73.4*	52.2*
O=C(CCS(=O)(=O)c1ccc(Br)s1)NC1CCCCCC1	-2.0	-0.8	-8.4	1.2	78.1*
Cc1ccc(/C=C/C(=O)NCc2ccc(S(N)(=O)=O)cc2)o1	-5.0	5.9	52.9*	-10.9	-41.3
